NPC1 prom act = activators of NPC1 promoter. actives 2.4% (n = 320,000). Huh7 NPC1 promoter luciferase reporter, 24 h. Potency, µM (doses to about 9.22 µM), without a hit: at the highest dose activation, most hits filed as activators; note: % of control where 0% means no effect; nearly all actives have a fitted effect of over 60% in size
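Stable NPC1-promoter luciferase Huh7 line; cpd (DMSO) 24 h, 37 °C, 5% CO2; Amplite luciferase reagent 10 min RT; luminescence readout. qHTS format.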
FLuc counter = firefly luciferase modulation, counter-screen for miR-21 project. P08659. purified FLuc, Km substrates, luminescence inhibition. Potency, µM (series often up to 57.5 µM), for inactives: top-dose activity change, negative = inhibition, most hits filed as inhibitors. actives 6.9% (n = 360,000). AID 588342;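 note: plate controls were vehicle for no effect and reference inhibitor for full effect; nearly all actives have a fitted effect of over 55% in size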
Target sequence (P08659 whole entry, looked up): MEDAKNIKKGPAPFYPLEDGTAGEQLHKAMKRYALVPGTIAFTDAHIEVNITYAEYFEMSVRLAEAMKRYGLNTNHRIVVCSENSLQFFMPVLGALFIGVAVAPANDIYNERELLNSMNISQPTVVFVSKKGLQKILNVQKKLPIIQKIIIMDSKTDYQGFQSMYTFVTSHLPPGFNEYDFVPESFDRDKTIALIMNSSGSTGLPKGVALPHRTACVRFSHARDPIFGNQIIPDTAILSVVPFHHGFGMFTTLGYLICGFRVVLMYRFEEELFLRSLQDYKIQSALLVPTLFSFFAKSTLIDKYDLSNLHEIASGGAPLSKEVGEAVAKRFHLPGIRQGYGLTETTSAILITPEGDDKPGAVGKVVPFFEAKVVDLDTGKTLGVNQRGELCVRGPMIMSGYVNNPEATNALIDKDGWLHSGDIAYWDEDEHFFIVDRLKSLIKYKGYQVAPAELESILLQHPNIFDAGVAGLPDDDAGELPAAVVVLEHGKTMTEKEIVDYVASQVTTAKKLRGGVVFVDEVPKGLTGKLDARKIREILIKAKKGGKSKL
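Purified P. pyralis luciferase (10nM final) with 10uM D-luciferin and 10uM ATP (Km levels) in 50mM Tris acetate pH 7.5, 10mM Mg acetate, 0.01% Tween-20, 0.05% BSA; qHTS 6-point titration, ~60 µM downward; luminescence read.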
Rab9 prom act = activates the Rab9 promoter; Huh7 Rab9 promoter-luciferase reporter, luminescence, 24 h; Potency, µM (titrated, usually from 9.22 µM), for inactives: at the highest dose activation, negative = inhibition, most hits filed as activators; actives 2.8% (n = 320,000); note: % of control where 0% means no effect; nearly all actives have a fitted effect of over 60% in size
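Promoter activation is measured as luciferase luminescence in Huh7 cells stably transfected with a Rab9 promoter–luciferase construct, following 24 h compound exposure at 37 °C and 10 min reagent incubation at ambient temperature.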
KinaseGlo FLuc = blocks Kinase-Glo luciferase, a counter-screen artifact; AID 1379; Kinase-Glo luciferase, ATP luminescence, 8 min; actives 0.28% (n = 200,000); Potency, µM (series often up to 38.3 µM), for the others: at the top dose activity change, negative = inhibition, usual class: inhibitors; Q27757; note: % is set by controls: 0 for no effect and ±100 for the full control effect; nearly all actives have a fitted effect of over 60% in size
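Light output from Kinase-Glo luciferase with luciferin and 10 uM ATP in 50 mM imidazole pH 7.2, KCl, MgCl2, Tween 20, BSA; compound pin-delivered, 8-min ambient incubation, then luminescence read.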
SMN2 splice up = increases expression of the SMN2 splice variant; actives 2.8% (n = 210,000); Potency, µM (highest dose often 46.1 µM), for inactives: at the top dose activity change, positive = activation, usual class: activators; HEK293 SMN2-luciferase splicing reporter, luminescence, 30-36 h; note: % of control where 0% means no effect; nearly all actives have a fitted effect of over 55% in size
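HEK293 cells carry an SMN2 […]–luciferase reporter in which exon 7 inclusion puts luciferase in frame. Cells were plated 10-12 h before compound addition, then incubated 30-36 h at 37C. ONE-Glo luminescence was read; sodium butyrate at 4.5 mM final served as control.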
ELG1 genotoxic = inducers of genotoxicity in HEK293T ELG1-luciferase cells; Potency, µM (series often up to 46 µM), inactives show at the highest dose activity change, positive = activation, actives largely listed as activators; AID 504466; actives 1.3% (n = 330,000); HEK293T ELG1-luciferase reporter, luminescence, 16 h; note: % of control where 0% means no effect; nearly all actives have a fitted effect of over 60% in size
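DMSO vehicle served as control against compound-treated ELG1-luciferase HEK293T cells; exposure lasted 16 hr at 37 °C and 5% CO2, followed by ONE-Glo luminescence detection after 30 min.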
Numbers without * were called inactive; ? = inconclusive; nt = no result shown; [ ] = remark or other dose. Hits are enriched below; roughly 7.5% of the tested compounds scored in any of these assays. Calls come from the whole dose curve; as a rule, active = well fitted curve in the direction sought with a large enough effect; inconclusive = small, poorly fitted or top-dose-only effect, or another doubt; inactive = no such curve, though single readings can be large; an effect the other way counts as inactive or inconclusive. Potency is the fitted concentration of half-maximal effect.

SMILES	NPC1 prom act	FLuc counter	Rab9 prom act	KinaseGlo FLuc	SMN2 splice up	ELG1 genotoxic
CC(C)(C)c1ccc(-c2noc(CCC(=O)NCc3ccco3)n2)cc1	-20%	2.7µM*	-15%	-1%	-49%	-8%
CCc1c(C)nc(SCC(=O)Nc2ccc3c(c2)OCCO3)[nH]c1=O	-1%	?	-7%	0%	nt	4%
CCC(=O)Nc1cccc(-c2cn3ccccc3n2)c1	?	11µM*	?	0%	?	12%
CC(=O)c1c(C)[nH]c(C(=O)OCC(=O)Nc2ccccc2Cl)c1C	-5%	-11%	-9%	0%	nt	-1%
Cc1cc2nc(-c3cccnc3SCC(=O)NC(C)C)[nH]c2cc1C	2.8µM*	2.7µM*	2.2µM*	?	11µM*	23µM*
O=C(Nc1ccc2c(c1)OCO2)c1cc(Cl)ccn1	1.8µM*	4.8µM*	1.3µM*	nt	nt	?
O=S(=O)(Nc1ccc2c(c1)OCCO2)c1cccc2nsnc12	1%	24µM*	1%	2%	-13%	16µM*
CCOc1ccccc1/C=C(/NC(=O)c1ccccc1)C(=O)N1CCCCC1	-1%	-5%	6%	nt	nt	1%
Cc1cccc(NC(=O)c2nc[nH]c2C(=O)N2CCc3ccccc3C2)c1	-1%	-2%	3%	nt	nt	-1%
CCOc1ccc(NC(=O)C2CCN(S(=O)(=O)c3ccc4c(c3)NC(=O)C(C)S4)CC2)cc1 (stereo not drawn)	-12%	2%	-3%	nt	nt	-10%
CC(=O)N1N=C(c2ccc(Cl)cc2)OC1c1ccc(C(C)C)cc1 (stereo not drawn)	24%	12µM*	29%	0%	19%	?
COc1ccc(NC(=O)c2nnn(CC(=O)Nc3ccc4c(c3)OCO4)c2N)cc1OC	-5%	-5%	-4%	nt	nt	0%[9.26 µM]
O=C1NC(=Nc2ccccc2)S/C1=C/c1cccs1	?	11µM*	?	-4%	?	?
O=C(c1ccco1)N1CCN(S(=O)(=O)c2cccc(Cl)c2)CC1	-2%	5%	0%	nt	nt	2%
CCOC(=O)Cn1nc(NC(=O)c2ccc(C(=O)OC)cc2)cc1C	?	11µM*	17%	nt	nt	18%
CCOc1cc(/C=C2/C(=O)ON=C2C)cc(Br)c1O	-6%	21µM*	-10%	nt	nt	2%
Cc1ccc(OCC(=O)Nc2ccc(F)cc2)cc1	-1%	15µM*	-5%	-4%	19%	?
O=C(Nc1cc([N+](=O)[O-])ccc1Cl)c1ccc2c(c1)OCO2	4%	1%	4%	-1%	3%	5%
Cc1ccc(-n2nnc3ccccc3c2=O)cc1C	?	2%[2.3 µM]	3.5µM*	-16%	14µM*	?
O=C(N/N=C/c1ccc2c(c1)OCO2)c1cccc(NC(=O)c2ccccc2Cl)c1	-13%	2.7µM*	25%	nt	nt	?
Cc1cc(/C=C(/C#N)c2nc3ccccc3[nH]2)c(C)n1-c1cc(C(=O)O)cc(C(=O)O)c1	-1%	17µM*	-12%	3%	-5%	-2%
CCc1cccc(NC(=O)c2ccc3c(=O)n4nc(Nc5ccccc5OC)sc4nc3c2)c1	nt	-7%	nt	nt	nt	nt
COc1ccc2nc(N/C(N)=N/C(=S)Nc3c(C)cccc3C)nc(C)c2c1	-14%	-9%	-6%	-4%	-6%	-3%
c1ccc2c(c1)ncn2CCCOc1ccc2c(c1)CCC2	16%	15µM*	0%	3%	-29%	23%
Cc1nn2c3c(cnc2c1-c1ccc(F)cc1)C(=O)CC(c1ccccc1)C3 (stereo not drawn)	nt	-2%	nt	nt	-1%	nt
SMILES	NPC1 prom act	FLuc counter	Rab9 prom act	KinaseGlo FLuc	SMN2 splice up	ELG1 genotoxic
Oc1ccc(Nc2nc(-c3ccccc3F)nc3ccccc23)cc1	3%	-6%	3%	nt	nt	-7%
Nc1ccc2nc(-c3ccccc3)sc2c1	nt	0.3µM*	nt	7.9µM*	0.5µM*	nt
FC(F)(F)c1cnc2c(-c3ccc(Cl)cc3Cl)noc2c1	2%	-4%	2%	2%	-11%	1%
Cc1cc(NC(=O)COC(=O)CCS(=O)(=O)c2cc(Cl)ccc2Cl)no1	0%	1%	0%	nt	nt	-2%
O=C(CCCc1ccccc1)Nc1ccc2c(c1)OCCO2	0.5µM*	2.1µM*	0.45µM*	1%	6.3µM*	2.1µM*
Cc1ccc2c(CN(C)Cc3ccccc3)cc(=O)oc2c1C	?	15µM*	?	nt	nt	10%
O=C(Nc1ccc2c(c1)OCO2)c1cncc(Br)c1	?	27µM*	?	-8%	21%	6%
CSc1ccc(CN(C)CC(=O)NCc2ccccc2)cc1	-4%	1%	-2%	2%	-6%	0%
O=C(CSc1nnc(-c2ccccc2F)o1)N1CCc2ccccc21	nt	1%	nt	nt	2%	nt
COc1cc(Cl)c(C)cc1NC(=O)Cn1ncc2c3ccccc3n(Cc3ccccc3)c2c1=O	nt	-2%	nt	nt	10%	nt
CN(C)c1ccc(NC(=O)c2ccc(COc3cccc(Cl)c3)o2)cc1	20%	9.5µM*	29%	-5%	-5%	?
CCOC(=O)CSc1nc2cccnc2n1C	1%	-2%	-13%	3%	8%	0%
O=C(Nc1cccc([N+](=O)[O-])c1)c1[nH]ncc1Cl	3.2µM*	17µM*	4µM*	-8%	11µM*	?
Cc1ccc(Nc2nnc(-c3ccc(C)c(S(=O)(=O)N4CCOCC4)c3)c3ccccc23)c(C)c1	nt	-12%	nt	nt	1%	nt
CCN(CC)S(=O)(=O)c1ccc(C(=O)NC2CC(=O)N(c3ccc(OC)c(OC)c3)C2)cc1 (stereo not drawn)	nt	-1%	nt	nt	nt	nt
CCOc1ccc2nc(N3C(=O)/C(=C/c4ccc(Cl)cc4)NC3=S)sc2c1	13%	9.5µM*	3%	0%	6%	0%
Oc1ccc(/C=N/NC(=S)N2CCOCC2)cc1	26%	7.6µM*	28%	?	-46%	9%
CCn1c(CC(=O)Nc2cccc(OC)c2)nnc1SCC(=O)Nc1nccs1	1%	-4%	-5%	0%	-4%	-14%
CC(=O)c1c(Nc2ccc3c(c2)OCCO3)oc(C)cc1=O	-1%	27µM*	-18%	-3%	-6%	?
N/C(=N\OC(=O)Cc1ccc(Cl)cc1)c1cccnc1	0%	?	-4%	-2%	-19%	1%
CCCCCn1nc(C)c(/C=N\NC(=O)c2cc(C)oc2C)c1C	13%	19µM*	12%	0%	5%	2%
NC(=O)/C(N=Nc1ccccc1)=N/Nc1ccccc1	1%	-10%	-1%	nt	nt	11%
Cc1ccc(OC(=O)c2ccc3snnc3c2)cc1	3%	9.5µM*	0%	-3%	-16%	3%
COc1ccccc1NC(=O)C(=O)Nc1ccccn1	4µM*	8.5µM*	3.2µM*	?	16µM*	?
COc1cc(/C=N/NC(=O)CSc2ccccn2)ccc1OC(C)C	12%	4.3µM*	?	nt	nt	?

Assay outcomes from PubChem BioAssay.
